Data on 117 compounds can be found in ChEMBL document CHEMBL4513216, “Probing the Open Global Health Chemical Diversity Library for Multistage-Active Starting Points for Next-Generation Antimalarials” (ACS Infect Dis, 2020).

The whole screen tested about 69,000 compounds, of which about 8,600 (12%) showed an effect of 50% or more. This is one part of a sample in which strong results are shown more often than they occur.

This experiment concerns Plasmodium berghei. Description: Screen against P. berghei liver stage (PbLuc), transformed with Luciferase, at 10uM. Type of experiment: functional, HepG2. Conditions: tested at 10 uM.
As to `COCC1CN(C(=O)c2ccnnc2)Cc2c1cnn2C` (configuration not stated), the INHIBITION is on record as 48.3%.
`COC[C@]12COC[C@H]1CN(S(=O)(=O)c1cccnc1)C2`: the INHIBITION is 33%.
Next, `c1cncc(CNc2cncc(C3CCCN3)n2)c1` (configuration not stated): 6.26%.
The figure for `Cc1nc(-c2ccsc2)ccc1C(=O)NCCC1CCCO1` (configuration not stated) is 52.7%.
Next, `CN1CCCC(c2cncc(C(=O)NCc3ccccc3Cl)n2)C1` (configuration not stated): -54.1%; `c1csc(CN2CCc3onc(Cn4cccc4)c3C2)c1`: 2.41%; `CCc1noc(CNc2ccc(F)cc2OCC2CC2)n1`: -29.9%.
For the compound `Cc1cc(=O)c2cc(F)ccc2n1CC(=O)O`, the INHIBITION is 71.3%.
Next, `CCOC(=O)N1CCC(NCC2CCN(c3cnn(C)c(=O)c3)C2)CC1` (configuration not stated): 26.6%; `CC(C)N(Cc1ccc(C#N)cc1)Cc1nnsc1Cl`: 22.4%; `c1cnc(N2C[C@H]3CCN(CC4CC4)C[C@H]3C2)cn1`: 58.4%.
As to `CC(C)Cc1cc(C(=O)N2CCC[C@H]2C(=O)N2CCOCC2)on1`, the INHIBITION worked out at 68%.
The figure for `O=C1CC(NCc2ccc(OC(F)F)cc2)CN1Cc1cccc(F)c1` (configuration not stated) is 0.38%; for `Cc1ccc(NC(=O)Nc2c(O)c3ccccc3oc2=O)cc1C` it is -43.7%; for `O=C([C@H]1CC[C@@H]2[C@@H](CCN2C2CCCCC2)O1)N1CCOCC1` it is 20.6%.
Next, `O=C(c1cccs1)N1CCc2c(nc(N3CCCC3)[nH]c2=O)C1`: 34%; `O=C(COCC(=O)N(c1ccccc1)c1ccccc1)N1CCCC1`: -7.27%; `CCCN1CCN(C(=O)CCn2cccc2)CC1`: 16.8%.
Next, `CNc1cc2c(nn1)CCN(C(=O)c1ccoc1)C2`: 51.3%; `CN(Cc1nc(Cc2cccc(C(F)(F)F)c2)no1)C1CCCCC1`: 43.9%.
`CCS(=O)(=O)c1ccc(N2CCC(N)CC2)cc1`: the INHIBITION is listed as 12.2%.
The figure for `COCCOc1cccc(C(=O)N2CCCC(n3cccn3)C2)c1` (configuration not stated) is 9.94%.
The figure for `CN1CCC2(CCN(C(=O)c3cccnc3)C2)C1` (configuration not stated) is 12.2%; for `COC(=O)C(NC(=O)c1ccc(C)cc1C)c1cccnc1` (configuration not stated) it is 42.4%.
The figure for `Cc1[nH]ncc1C(=O)N1CCCN(Cc2nccn2C(C)C)CC1` is 53.65%; for `Cc1nc2ccccc2nc1CN1CCc2c(nc(C3CC3)n2C)C1` it is -12.2%; for `CC(C)(C)c1noc(CN2CCCCC2Cn2cncn2)n1` (configuration not stated) it is 39.15%.
In the case of `COc1ccc(CCNC(=O)N2CCCC(c3nncn3C)C2)cc1` (configuration not stated), the INHIBITION is on record as -12.1%.
The figure for `O=C(c1ncccn1)N1C[C@@H]2COC[C@]2(c2nnc(C3CC3)o2)C1` is -36.5%.
Next, `Cc1cccc(-c2noc([C@@H]3C[C@@H](O)CN3CC3CCCCC3)n2)c1`: -27.5%; `Cc1cccc(NC2CCN(C(=O)Nc3cc(F)cc(F)c3)CC2)n1`: 90%; `Cc1nc(-c2ccsc2)ccc1C(=O)NCCN1CCN(C)CC1`: 18.515%.
For the compound `Cc1cc(CN2CC[C@H]3C[C@H](c4nc(C5CC5)cs4)O[C@@H]3C2)no1`, the INHIBITION worked out at 74.7%.
`Cc1ccc(C(=O)Nc2cn[nH]c2)cc1`: the INHIBITION is reported as 31.005%.
Next, `CS(=O)(=O)N1CCC2(CC1)CC(NCc1ccco1)c1ccccc12` (configuration not stated): 66.6%; `Cn1cc(CN2CCn3cc(CNC(=O)CC4CC4)nc3C2)cn1`: 33.4%.
Next, `CS(=O)(=O)N[C@@H]1CN(Cc2ccccc2)C[C@H]1O`: 22.8%; `CNC(=O)C1(Cc2cc(C(C)C)no2)CCN(Cc2ccccn2)C1` (configuration not stated): 11.9%.
The figure for `Cc1nc(N)nc(C)c1CC(=O)N1CCCCC1c1cccc(F)c1` (configuration not stated) is 19.3%.
For `CN1CC(=O)N(c2ccccc2)CC12CCN(C(=O)CC1CC1)C2` (configuration not stated), the INHIBITION worked out at 4.68%.
The figure for `CC1N(C)C(=O)COC12CCN(Cc1ccsc1)CC2` (configuration not stated) is 63%.
Next, `Cc1nc2c(c(Nc3ccccn3)n1)CN(S(C)(=O)=O)CC2`: -10.4%.
With `CC1CCc2nn(CCNC(=O)Cc3cccs3)c(=O)cc2C1` (configuration not stated), the INHIBITION was -45.7%.
Next, `Cc1ccc2c(cnn2CCC(=O)NCc2csc(C3CC3)n2)c1`: 26.9%; `CCOC(=O)Cc1csc(NC(=O)c2cc3n(n2)CCCO3)n1`: -42.6%.
The figure for `Cc1ncsc1C(=O)NCc1ccnc(N2CCN(C)CC2)c1` is 12.85%; for `CCc1nnsc1C(=O)N1CCCC(n2nc(C)nc2C)C1` (configuration not stated) it is -10.75%; for `CSc1ncccc1C(=O)N1C[C@@H]2CC[C@H]1CN(CC(=O)N(C)C)C2` it is 22.8%.
The figure for `CCOCC(=O)Nc1ncn(Cc2cccc(Br)c2)n1` is 61.8%.
Consider `COCCNC(=O)c1ccc2ccc(N(C)CC3CC3)n2c1`, for which the INHIBITION came out at 26%.
Next, `CC(=O)c1ccc(CNC(=O)c2cc(C#N)cn2C)nc1C`: 12%; `CS(=O)(=O)NCC1CCCN(C(=O)c2ccco2)C1` (configuration not stated): -14.6%.
The figure for `O=C(NC1CCc2c(ccc(=O)n2CC2CC2)C1)c1cscn1` (configuration not stated) is 41.2%; for `Cn1cc(CN2CCC(c3cc(CCO)[nH]n3)C2)cn1` (configuration not stated) it is 39.8%; for `CCS(=O)(=O)N(C)C1CCN(C(=O)c2ccc(Cl)cc2)CC1` it is 47.4%.
The figure for `CCn1cc2c(n1)CN(Cc1cnn(C)c1)CC2COCC1CC1` (configuration not stated) is 63.7%.
Consider `O=C1CC(c2ccc(CO)o2)c2cnn(Cc3ccco3)c2N1` (configuration not stated), for which the INHIBITION amounted to 67.6%.
The figure for `Cc1cn2c(=O)c(-c3ccnc(N4CCC[C@@H]4CO)n3)cnc2s1` is 4.08%.
The figure for `COc1ccc2c(c1)CC(C1CCOCC1)N(C(=O)c1ccn(C)n1)C2` (configuration not stated) is 2.45%; for `CN(C)Cc1cccc(C(=O)N2CCCC(n3cncn3)C2)c1` (configuration not stated) it is 29.2%; for `O=C(c1cc2c(s1)CCCC2)N1CCCC1Cn1cccn1` (configuration not stated) it is 0.411%.
As for `CC(=O)c1cc(Br)cc(F)c1OCC(=O)NC1CC1`, the INHIBITION is given as -3.72%.
Turning to `Cc1nc(CN2CCC3(CCCN(Cc4ccncc4)C3)C2=O)cs1` (configuration not stated), the INHIBITION is on record as -36.9%.
Next, `c1ccc(-c2nc(CN3CCn4c(nnc4C4CC4)C3)co2)cc1`: -40.2%.
Regarding `O=C(NC(Cc1ccsc1)c1nccs1)C1CC1` (configuration not stated), the INHIBITION amounted to 12.3%.
The figure for `CN(Cc1nc2ccsc2c(=O)[nH]1)CC1CCCCC1` is -21.8%; for `CCN(CC)C1COc2c(cc(Br)c(C)c2Br)C1=O` (configuration not stated) it is 5.56%; for `COc1ccc(C)cc1S(=O)(=O)N[C@H]1CN(C(C)=O)C[C@@H]1C1CC1` it is 35.4%.
The figure for `CCc1nc(C)sc1CN1CC[C@](C)(O)[C@H](C)C1` is 48.5%; for `Cc1nc(C)c(C(=O)N2CCCC2(C)C(=O)NC2CCCC2)o1` (configuration not stated) it is 46.2%; for `CCn1ccnc1CN(C)c1cc(OC)ncn1` it is 58.2%.
Next, `CCOc1cc(C)nc(N2CCN(C(=O)c3cc(C)on3)CC2)n1`: 19.4%; `COc1ccc(CCNC(=O)C(C)Nc2ccc(C)c(C)c2)cc1` (configuration not stated): 58.5%; `CCCNc1ccc(C(=O)NCCc2cccc(OC)c2)cn1`: 25.3%.
`N#Cc1ncn(CC(=O)Cc2c(F)cccc2Cl)n1`: the INHIBITION came out at 26.8%.
Next, `O=C(CN1C[C@@H]2CC[C@H]1CN(Cc1ccccn1)C2)Nc1ccccc1`: 43.7%; `O=C(N1CCCC1)N1Cc2nccn2CC(Cn2ncccc2=O)C1` (configuration not stated): 32.2%.
The figure for `COc1ccc(NC(=O)NCc2ccnc(N(C)C)c2)cn1` is -15.1%; for `O=C1CCN(C(=O)c2csc(-c3ccc(C(F)(F)F)cc3)n2)CCN1` it is -1.26%.
Regarding `Cc1ccc(C(=O)NS(C)(=O)=O)cc1I`, the INHIBITION was 32.3%.
As for `Cc1ccc(C2(O)CCN(C(=O)CCn3c(C)cccc3=O)CC2)nc1`, the INHIBITION worked out at 28.7%.
For `CCCn1cnnc1CN(C)C(=O)C1CCCN(C2CCN(C)CC2)C1` (configuration not stated), the INHIBITION was determined as -21.3%.
Next, `Cc1nc(CN2CCCC(NCc3csc(C(C)(C)C)n3)C2)no1` (configuration not stated): 22.3%.
On to `Cc1cc(N(C)C)nc(C2COCCN2Cc2csc(C)n2)n1` (configuration not stated), for which the INHIBITION came to 39.3%.
Next, `O=C(N[C@@H]1CN(Cc2ccco2)[C@@H]2CCCO[C@@H]21)c1cscn1`: 8.6%; `NC(=O)c1ccc(NC(=O)N2CCN(c3cccs3)CC2)c(F)c1`: 44.3%.
The figure for `Cc1nccc(N[C@H]2CN(CC(C)(C)N3CCOCC3)C[C@@H]2C2CC2)n1` is -10.6%; for `COc1ccc(C(O)CNC(=O)NCc2nc(C)cs2)cc1` (configuration not stated) it is 9.14%.
Next, `Cc1ccc(C2(O)CCN(C(=O)Cn3cc(C)c(=O)[nH]c3=O)CC2)nc1`: 30.9%; `Cc1cc(C2CCCN2C(=O)CN(C)Cc2ccccc2)no1` (configuration not stated): 58.7%.
Consider `CNc1cc(N2CCCC2CNCc2ccccn2)ncn1` (configuration not stated), for which the INHIBITION was -21.3%.
Next, `CCN(CC(=O)NC)S(=O)(=O)c1cnc2c(c1)c(C)nn2C`: 12.7%.
The figure for `Cc1ccc(C(=O)NC2CCN(C(=O)Nc3ccccn3)CC2)s1` is -21.9%; for `Cc1ccccc1C(=O)N1CCO[C@H]2[C@H](OCCN(C)C)CC[C@@H]21` it is -0.371%; for `Cc1[nH]/c(=N\C(=O)c2csc(NCC(C)C)n2)sc1C` it is 89.6%.
Turning to `COc1cc(F)ccc1NC(=O)NC(C)C(=O)NC(C)(C)C` (configuration not stated), the INHIBITION worked out at 50.1%.
Next, `CN1CC(C(=O)NCc2cccnc2OCc2ccccc2)CC1=O` (configuration not stated): 55.1%; `NCCn1cc(C(=O)NCc2ccccc2Cn2cccn2)nn1`: 29.4%; `Cc1ccc(CN2CCCC3(CCN(Cc4ccoc4)CC3)C2)cc1`: 82.8%.
Next, `CC(=O)N1N=C(c2ccco2)OC1C(=O)NCC(C)C` (configuration not stated): -4.32%; `CCOc1ncccc1NC(=O)NCC(C)O` (configuration not stated): -1.14%.
For the compound `CC(C)C(=O)N1CCCC2(CCCN2Cc2cccnc2)C1` (configuration not stated), the INHIBITION is on record as 10.5%.
Next, `COc1cc(CNCc2c(C)nn(C)c2N(C)C)ccc1OCCO`: 21.6%; `CC(NC(=O)c1cccs1)C(=O)NCc1cccnc1N1CCCCC1` (configuration not stated): 2.26%; `CCOCC(=O)N1CCC2(CC1)CN(Cc1cccnc1)C(=O)CO2`: -47.9%.
Next, `COCCN1CCN(CC(=O)N(C)Cc2ccsc2)CC1C` (configuration not stated): -39.2%; `CCc1ccc(C2CCCCCN2C(=O)CNC(=O)C2CC2)o1` (configuration not stated): 63.7%; `CCCc1cncnc1N1CCC(NCc2ccc(O)cc2)CC1`: 29.9%.
Next, `Cc1cnc(NC(=O)c2ccc(-n3ncc(C#N)c3N)cc2)s1`: 47.3%; `Cc1cc(S(=O)(=O)N2CCC(S(C)(=O)=O)CC2)ccc1F`: 16.6%.
Take `Cc1cc(N(C)Cc2ncc[nH]2)nc(-c2ccccc2)n1`: the INHIBITION is recorded as 59.8%.
Next, `Cc1cccc(NC2CCN(C(=O)Nc3ccccn3)CC2)n1`: 28.8%; `Cc1nc(CNC(=O)N(C)Cc2cnn(C)c2)cs1`: 15.05%.
The figure for `CN1CC(=O)N(c2ccccc2)CC12CCN(CC1CC1)C2` (configuration not stated) is 48.9%; for `Cc1c(C(=O)NCC(C)(C)S(C)(=O)=O)cccc1-c1ccccn1` it is -53.2%.
Next, `Cc1cc(C(=O)Nc2ccc3oc(=O)n(CCN(C)C)c3c2)c(C)o1`: 69.7%; `O=C(NCCn1nc2ccccn2c1=O)c1sccc1-c1ccccc1`: -20.53%.
